# Sampled rows, rich in hits. Any-hit rate of the full collection: about 2.3%.
# NTR1 ag = agonists of human NTR1, primary screen, imaging, U2OS cells, beta-arrestin-GFP, high content | Neurotensin receptor type 1 (Homo sapiens), P30989 | NTR1-U2OS beta-arrestin-GFP spot imaging, agonist mode | activation, % at 20 µM | 0.17% of 330,000 active;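 active = activation at or above 40% of the spot to cytoplasm intensity ratio, with at least 20 cells analyzed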;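 also: 0% = DMSO without peptide and 100% = 100 nM NTR1 peptide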
# Granule exo inh = LAMP-1 surface exposure blockers, TALL-104 cells – cell-based, flow cytometry, MLPCN library, primary screen | AID 651702, 2012 | TALL-104 LAMP-1 surface exposure; cells stimulated with thapsigargin and PMA | 0.66% of 360,000 active | inhibition, % at 10 µM;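 active = inhibition above about 55%, limit read from the data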
# Beta2AR agonist = beta2AR agonists driving receptor internalization, primary screen, cell-based, FAP fluorogen, flow cytometry; Beta-2 adrenergic receptor (Homo sapiens), P07550; Am2.2-beta2AR cells; response, % (concentration not given with the values); 0.43% of 340,000 active; AID 504454, 2011;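 active = response above a set limit, near 3 SD of response in nonfluorescent compounds, cut at about 42% in these data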
# ABHD5 PLIN5 PPI = ABHD5-PLIN5 interaction inhibitors, primary screen, cell lysate, split luciferase complementation, luminescence. Split G. princeps luciferase complementation, 4 h. inhibition, % at 4 µM. 0.78% of 360,000 active. AID 602281, 2012;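 active = inhibition above the mean inhibition across every tested compound plus 3 SD, cut at about 22% in these data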;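 also: 0% = DMSO only wells and the 100% control is not disclosed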
# m5-HT2A agonist = mouse Htr2a agonists via beta-arrestin recruitment, primary screen, cell-based, luminescence; AID 624169, 2012; 0.66% of 360,000 active; CHO-K1 mHTR2A beta-arrestin complementation; percent of 30 µM serotonin response; 5-hydroxytryptamine receptor 2A (Mus musculus), P35363; activation, % at 7.6 µM;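 active = activation above a run cutoff, the mean activation of all tested compounds plus 3 SD, cut at about 14% in these data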;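 also: 0% = plate median of compound wells and 100% = 30 µM serotonin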
# ABHD5 PLIN5 conf = ABHD5-PLIN5 interaction inhibitors, confirmation, biochemical, luminescence; shares compounds with ABHD5 PLIN5 PPI; inhibition, % at 4 µM; 67% of 2,200 active; AID 651612, 2012; in the data active = inhibition above about 23%;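 also: 0% = DMSO vehicle wells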
# HNF4 counter = HNF4 dimerization inhibitors, counter-screen for ABHD5-PLIN5 interaction inhibitor project, biochemical, split-luciferase complementation, luminescence; inhibition, % at 4 µM; 77% of 2,200 active; shares compounds with ABHD5 PLIN5 PPI;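 active = mean inhibition across replicate wells exceeding the computed hit threshold, cut at about 13% in these data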;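 also: light from luciferase halves that rejoin when HNF4 fusion proteins dimerize; 0% = DMSO only wells and the 100% control is not given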
# Target sequence (P41235 whole entry, looked up, the tested form may be a part): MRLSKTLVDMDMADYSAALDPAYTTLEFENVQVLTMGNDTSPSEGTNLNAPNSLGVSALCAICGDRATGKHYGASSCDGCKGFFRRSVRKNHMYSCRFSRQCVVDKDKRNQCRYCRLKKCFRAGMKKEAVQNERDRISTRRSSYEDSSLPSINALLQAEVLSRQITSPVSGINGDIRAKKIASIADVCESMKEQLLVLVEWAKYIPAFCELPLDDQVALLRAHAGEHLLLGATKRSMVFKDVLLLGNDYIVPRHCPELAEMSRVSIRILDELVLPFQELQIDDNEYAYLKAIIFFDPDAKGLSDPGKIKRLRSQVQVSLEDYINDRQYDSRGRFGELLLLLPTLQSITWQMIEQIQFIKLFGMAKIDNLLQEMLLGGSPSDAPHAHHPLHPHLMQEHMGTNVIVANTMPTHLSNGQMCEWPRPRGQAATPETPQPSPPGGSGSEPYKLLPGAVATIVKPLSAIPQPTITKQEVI
# * hit, by the source's call; x = no result shown.
SMILES,NTR1 ag,Granule exo inh,Beta2AR agonist,ABHD5 PLIN5 PPI,m5-HT2A agonist,ABHD5 PLIN5 conf,HNF4 counter
Cc1ccc(/C=C(\C#N)C(=O)Nc2ccccn2)o1,-1.0,-1.0,-9.6,0.8,1.2,x,x
Cc1nc2scc(-c3ccco3)c2c(=O)n1/N=C/N(C)C,-0.5,3.1,0.8,42.6*,7.9,18.6,28.9*
O=C(/C=C/c1ccccc1)c1ccc2c(c1)OCCCCO2,6.0,-0.2,6.9,23.8*,-3.9,53.1*,42.7*
O=C(CNS(=O)(=O)c1ccc(Br)cc1Cl)OCC(=O)N1CCCC1=O,6.4,-8.5,0.9,0.2,-2.1,x,x
Cc1ccc(/C(O)=C2/C(=O)C(=O)OC2c2ccc(Cl)cc2)cc1 (stereo not drawn),4.3,-0.4,-0.1,31.6*,7.1,57.4*,36.6*
O=C(O)c1cccc(S(=O)(=O)Nc2ccc3oc(=O)sc3c2)c1,-0.4,-2.9,5.8,62.9*,-4.1,-39.9,41.7*
CCCCN(C(=O)c1ccc(Cl)c([N+](=O)[O-])c1)c1c(N)n(CCC)c(=O)[nH]c1=O,0.5,0.5,0.5,2.4,-2.7,x,x
COc1ccc(NC(=O)C2CCCN(CCCc3ccccc3)C2)cc1OCC(C)C (stereo not drawn),7.5,49.2,22.2,38.5*,8.8,22.0*,14.9*
COc1cccc(-c2ccc(C3=CC(=O)CC(C)(C)C3=O)cc2)c1OC,x,-10.4,x,1.7,-2.6,x,x
CCOC(=O)c1cnc2c(ccc3ccccc32)c1N,1.1,-7.9,-7.2,-1.3,0.2,x,x
CC1=CC(C)(C)Nc2ccc(OC(=O)CCN3C(=O)c4ccccc4C3=O)cc21,-1.8,54.3,-27.6,75.0*,4.5,85.6*,90.3*
S=C(NCCc1ccccn1)NC1CC2CCC1C2 (stereo not drawn),-0.4,-4.9,-9.2,62.5*,-0.8,0.6,-2.4
CN(CC(=O)Nc1ccc(F)cc1)C(=O)COC(=O)/C=C/c1ccccc1[N+](=O)[O-],-0.8,-4.3,-2.5,-0.6,1.9,x,x
CC(Sc1ccc(Cl)cc1)C(=O)Nc1ccc2c(c1)OCO2 (stereo not drawn),0.8,-1.5,3.1,-4.1,-4.0,x,x
COc1ccccc1NC(=O)CC1S/C(=N/N=C(\C)C2CCCCC2)NC1=O (stereo not drawn),2.5,-6.3,-3.2,3.2,5.5,x,x
CCCCC(=O)NC(c1cccc([N+](=O)[O-])c1)c1ccc2cccnc2c1O (stereo not drawn),x,-2.1,6.2,33.4*,-0.3,28.8*,-1.8
Cc1nnc(SCc2ccccc2)nc1/C=C/NOCc1ccc(Cl)cc1Cl,2.4,2.8,0.7,25.5*,-0.7,14.6,24.9*
Cc1ccc(Nc2nc(N)nc(CCl)n2)cc1,1.2,51.4,8.7,9.2,0.6,x,x
O=C(N/N=C/c1ccc(N2CCCCC2)o1)c1ccccc1[N+](=O)[O-],2.0,11.4,5.3,25.9*,-0.4,38.2*,66.5*
Cc1ccccc1NC(=O)C(=Cc1ccc(C(=O)O)cc1)C(=O)Nc1ccccc1C,x,15.4,14.5,27.4*,-1.9,64.8*,45.5*
O=C(Nc1cccc(F)c1)/C(=C\c1ccco1)NC(=O)c1ccco1,1.2,-0.5,5.1,27.2*,-8.7,3.4,0.3
O=C(Nc1cccc(C(F)(F)F)c1)/C(=C/c1ccco1)NC(=O)c1cccs1,-1.3,2.7,-1.4,30.4*,9.5,9.7,11.4
Nc1cc2c(cc1Cl)-c1ccc([N+](=O)[O-])cc1C2=NO,x,-4.6,-73.3,-5.7,4.1,x,x
CC(C)NCC(O)c1ccc(O)c(O)c1 (stereo not drawn),3.6,-6.9,x,4.1,1.2,x,x
Cc1nc(SCC(=O)N(C)Cc2ccco2)c2c(C)c(C)sc2n1,5.2,0.5,14.2,32.4*,1.7,18.4,22.2*
SMILES,NTR1 ag,Granule exo inh,Beta2AR agonist,ABHD5 PLIN5 PPI,m5-HT2A agonist,ABHD5 PLIN5 conf,HNF4 counter
Cc1nc(C)c(-c2ccc(SCC(=O)Nc3cccc(Cl)c3C)nn2)s1,1.5,-0.8,8.9,-2.2,1.0,x,x
OC(c1cc(-c2ccc(C(F)(F)F)cc2)nc(C(F)(F)F)c1)C1CCCCN1 (stereo not drawn),30.8,-19.7,30.3,-13.9,7.7,x,x
O=C(COC(=O)c1cc(-c2cccs2)nn1-c1ccccc1)Nc1ccc(Cl)c([N+](=O)[O-])c1,1.0,-9.1,2.9,2.3,-0.4,x,x
NC(=O)C1=C(c2ccccc2)c2ccccc2C1=O,x,-4.6,14.2,73.9*,10.8,93.3*,94.0*
O=[N+]([O-])c1ccc(S(=O)Cc2ccccc2)c([N+](=O)[O-])c1 (stereo not drawn),x,48.2,49.3*,95.1*,-7.8,100.5*,109.8*
COc1cc(N(C)C)ccc1C=c1c2ccccc2n2c1cc(-c1ccccc1)[n+]2C,x,99.6*,-68.8,24.4*,-2.2,21.6,26.2*
CN(C)C(=O)NC1c2ccccc2-c2ccccc21,-2.3,-6.7,2.9,-4.2,7.2,x,x
O=C(c1ccc2ncsc2c1)N1CCN(c2cccc(C(F)(F)F)c2)CC1,0.9,-1.6,-13.4,-13.7,-1.2,x,x
CCOc1ccc(CCN2C(=S)N([C@@H](Cc3ccc(O)cc3)CN3CCC[C@@H]3CN3C(=S)NC[C@@H]3CC(C)C)C[C@@H]2CC(C)C)cc1,x,38.4,x,27.7*,-0.2,6.9,8.8
COc1cc(CO)cc(Br)c1OCC(=O)Nc1cccc2ccccc12,8.5,-3.3,-1.6,3.4,0.6,x,x
Cc1ccc(N(Cc2cc3ccc(C)cc3[nH]c2=O)S(=O)(=O)c2ccccc2)cc1,4.9,44.4,-10.1,-0.2,-11.5,x,x
CN(C)CCOc1ccc(-c2c(-c3ccccc3)sc3ccccc23)cc1,1.4,-19.3,10.4,29.1*,-1.3,17.5,-4.0
Cc1noc(C)c1CSc1ncnc2ccccc12,0.3,-1.9,1.7,2.7,4.0,x,x
Cc1cccc(Oc2nc3ccccn3c(=O)c2/C=C(\C#N)C(=O)NC2CCS(=O)(=O)C2)c1 (stereo not drawn),-0.4,1.5,-15.0,9.2,4.8,x,x
CN1CCN(C(=O)C[C@H]2CC[C@H]3[C@@H](COC[C@@H](O)CN3C(=O)C3CCCC3)O2)CC1,x,7.0,x,-2.7,-2.3,x,x

# Screens as filed in PubChem BioAssay.
